High-throughput results from PubChem BioAssay.
The list is not random: actives were taken first. Their share in the collection is about 2.9%.
EPAC2 antag: validation of human EPAC2 antagonists; EPAC2 Rap1B BODIPY-GDP exchange, fluorescence; Potency, µM (highest dose often 112 µM), inactives show at the highest dose activity, negative = inhibition, actives largely listed as inhibitors; actives 1.7% (n = 16,000); Q8WZA2; AID 1645886;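 further: 100% = activation by cAMP agonist control; nearly all actives have a fitted effect of over 40% in size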
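Fluorescent exchange read-out: 100 nM EPAC2 with 250 nM RAP1B–BODIPY-GDP and 50 uM GDP; BODIPY-GDP release lowers fluorescence. Read at 480/540 nm every 5 min for 30 min at room temperature; normalized to 6.5 mM cAMP.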
EPAC1 agonist: human EPAC1 agonism, validation; AID 1645883; Potency, µM, for inactives: max response, positive = active, hits mostly activators; EPAC1 Rap1b BODIPY-GDP exchange, fluorescence; actives 1% (n = 16,000); further: nearly all actives have a fitted effect of over 70% in size
Target sequence (O95398 whole entry, looked up): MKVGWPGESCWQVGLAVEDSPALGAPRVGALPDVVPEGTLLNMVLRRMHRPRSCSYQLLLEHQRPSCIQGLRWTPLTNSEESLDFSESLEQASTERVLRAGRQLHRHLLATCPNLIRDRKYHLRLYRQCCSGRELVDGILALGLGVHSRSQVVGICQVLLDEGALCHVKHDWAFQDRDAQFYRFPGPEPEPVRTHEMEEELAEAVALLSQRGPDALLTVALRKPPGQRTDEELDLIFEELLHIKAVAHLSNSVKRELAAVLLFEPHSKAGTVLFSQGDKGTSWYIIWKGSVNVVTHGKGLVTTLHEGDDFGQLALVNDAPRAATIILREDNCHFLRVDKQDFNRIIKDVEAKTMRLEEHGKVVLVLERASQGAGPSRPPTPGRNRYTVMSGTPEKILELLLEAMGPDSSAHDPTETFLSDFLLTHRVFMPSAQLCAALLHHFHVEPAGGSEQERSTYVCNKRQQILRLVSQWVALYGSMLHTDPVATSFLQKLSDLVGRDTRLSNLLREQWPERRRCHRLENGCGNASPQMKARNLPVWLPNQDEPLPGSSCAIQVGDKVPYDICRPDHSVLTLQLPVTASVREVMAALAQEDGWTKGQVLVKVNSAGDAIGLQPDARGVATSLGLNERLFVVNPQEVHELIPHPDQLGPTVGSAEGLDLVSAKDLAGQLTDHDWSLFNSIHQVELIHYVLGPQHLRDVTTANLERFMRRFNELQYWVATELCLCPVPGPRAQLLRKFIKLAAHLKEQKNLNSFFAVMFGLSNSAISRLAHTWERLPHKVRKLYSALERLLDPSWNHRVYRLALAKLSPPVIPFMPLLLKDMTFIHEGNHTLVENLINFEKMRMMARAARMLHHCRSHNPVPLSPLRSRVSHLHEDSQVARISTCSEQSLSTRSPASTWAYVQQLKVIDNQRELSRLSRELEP
* = called active by the depositor; ? = inconclusive; . = not tested or not shown; ! = not active in a repeat; [ ] = remark or other dose. The call rests on the fitted dose curve; in most records, active means well fitted curve in the direction sought with a large enough effect; inconclusive means small, poorly fitted or top-dose-only effect, or another doubt; inactive means no such curve, though single readings can be large; an effect the other way counts as inactive or inconclusive. Unless noted, on the % scale 0 is the no-effect control and ±100 the full control effect; potency means the concentration at half of the fitted maximal effect.

SMILES	EPAC2 antag	EPAC1 agonist
COc1ccccc1CNc1nc(-c2cccc(C#N)c2)nc2ccccc12	-17%	100µM*
FC(F)(F)C(Cl)Br (configuration not stated)	-19%	-43%
COc1ccc2cc(CCC(C)=O)ccc2c1	16µM*!	-37%
Cc1nc2ccccc2nc1CN1CCOc2ccc(C3(O)CCN(c4ccccc4F)CC3)cc2C1	-15%	0%
Cc1ccn(CCC(=O)NCC2Cc3cc(Cl)cc(-c4ccc5[nH]ccc5c4)c3O2)n1 (configuration not stated)	-14%	12%
CCC[C@@]1(CCc2ccccc2)CC(O)=C([C@H](CC)c2cccc(NS(=O)(=O)c3ccc(C(F)(F)F)cn3)c2)C(=O)O1	.	23%
COC(=O)c1cc(CNC(=O)c2cccc(F)c2)cc(NC(=O)c2ccccc2OC)c1	-25%	20%
COCc1ccc(CN2CCOc3c(cc(-c4cc(C)c5cccc(OC)c5n4)cc3OC)C2)o1	?	6%
N#CCCn1c(=O)cnc2cnc(OCc3ccccc3)nc21	-25%	11%
Clc1ccc(C(c2ccccc2Cl)C(Cl)Cl)cc1 (configuration not stated)	14µM*!	?
CCC(C)[C@H]1COCCS(=O)(=O)N1Cc1ccc(Cl)cc1Cl (some centres not stated)	28µM*	-30%
Cc1cccc(CNc2nc(-c3cccc(NS(C)(=O)=O)c3)nc3ccccc23)c1	-29%	?
CN(C)c1ccc(/C=C/c2c3c(nc4ccccc24)CCCC3)cc1	84%	100µM*
COc1ccc(O)c(CN2CCC3(CC2)c2ccccc2[C@@H](NC(=O)c2cccc(F)c2)[C@@H]3OC)c1	-3%	19%
O=C(Nc1ccc(S(=O)(=O)N2CCOCC2)cc1)c1cc(Cl)ccc1NS(=O)(=O)c1ccc(Cl)s1	?	-2%
CCCCCCCC/C=C\C/C=C\C/C=C\CCCC(=O)NCCO	-21%[11.4 µM]	-33%
COc1ccc(C[C@@H](C)NC[C@H](O)c2ccc(O)c(NC=O)c2)cc1	-1%	1%
Cc1nc(NCc2c(C)nn(C)c2Cl)sc1-c1ccn(CC2COc3ccccc3O2)n1 (configuration not stated)	?	6%
COc1ccc2c(c1)-c1nc(-n3ncc(C(=O)N(C)CC4CCCN(C)C4)c3C)ncc1CC2 (configuration not stated)	13%	-24%
COC(=O)c1c(C)[nH]c(C)c1C(=O)c1ccccc1Cc1ccccc1	79µM*!	4%
OCCN(CCO)c1ccc(/C=C/c2ccnc3ccccc23)cc1	-22%	27%
COc1ccc(-c2cc(C)cc3c2OC(CNC(=O)/C=C/c2ccncc2)C3)nn1 (configuration not stated)	?	-20%
CC(C)(C)NC(=O)[C@@H]1C[C@@H]2CCCC[C@@H]2CN1C[C@@H](O)[C@H](Cc1ccccc1)NC(=O)[C@H](CC(N)=O)NC(=O)c1ccc2ccccc2n1	?	-43%
COC(=O)[C@@H]1CCCN1C(=O)c1cnn(-c2ncc3c(n2)-c2ccccc2CCC3)c1C1CC1	-12%	-3%
COCCn1c(=O)c(-c2cccs2)nc2cnc(N(C)C)nc21	43%	112µM*
SMILES	EPAC2 antag	EPAC1 agonist
CON=C1C[C@]2(C[C@@H]3C[C@@H](C/C=C(\C)C[C@@H](C)/C=C/C=C4\CO[C@@H]5[C@H](O)C(C)=C[C@@H](C(=O)O3)[C@]45O)O2)O[C@H](/C(C)=C/C(C)C)[C@H]1C	?	-227%
COc1ccc(C(=O)NCc2nc(-c3cccc(NC(=O)c4ccc(C)s4)c3)oc2C)cc1	-1%	2%
Cc1nc2sccn2c(=O)c1CCN1CCC(=C(c2ccc(F)cc2)c2ccc(F)cc2)CC1	50µM*!	?
CCCCC[C@H](O)C=C[C@H]1[C@H](O)CC(=O)[C@H]1CCCCCCC(=O)O	56µM*	-19%
C=CCCCCCCCCCCCC(O)CC(O)COC(C)=O (configuration not stated)	?	-118%
COc1ccc(-c2ccnc(-n3ncc(C(=O)NCc4cccnc4)c3C3CC3)n2)cc1F	-2%	-14%
C=C1C(=O)O[C@H]2[C@H]1CC/C(C)=C\CC[C@@]1(C)O[C@@H]21	22%	-13%
C[C@@H]1[C@H](O)[C@@H](C)/C=C/C=C\C=C\C=C\C=C\C=C\C=C\[C@H](O[C@@H]2O[C@H](C)[C@@H](O)[C@H](N)[C@@H]2O)C[C@@H]2O[C@](O)(C[C@@H](O)C[C@@H](O)[C@H](O)CC[C@@H](O)C[C@@H](O)CC(=O)O[C@H]1C)C[C@H](O)[C@H]2C(=O)O (stereo in doubt)	1%	4%
CC(C)(C)NC(=O)[C@H]1CC[C@H]2[C@@H]3CC=C4C=C(C(=O)O)CC[C@]4(C)[C@H]3CC[C@]12C	-5%	-60%
Cc1cc(C(=O)NCC2CCC3(CCN(Cc4ccc(-c5ccccc5)cc4)CC3)O2)n(C)n1 (configuration not stated)	?	5%
COc1cccc(Cn2c(=O)c(-c3ccccc3)nc3cnc(N4CCN(C)CC4)nc32)c1	-12%	-54%
CCc1oc2ccccc2c1C(=O)c1cc(Br)c(O)c(Br)c1	45µM*	-42%
O=S1(=O)CCOC[C@H](CC2CCCCC2)N1Cc1cccc(C(F)(F)F)c1	18µM*	-116%
O=C(C[n+]1cccc2cc(Cl)ccc21)c1ccc(I)cc1	-10%	7%
CCCCCCC[n+]1ccc(/C=C/c2c[nH]c3ccccc23)cc1	226%	100µM*
COC(=O)C1=C(C)NC(C)=C(C(=O)O[C@H]2CCN(Cc3ccccc3)C2)[C@H]1c1cccc([N+](=O)[O-])c1	-11%	?
CC1(COc2ccc(CC3SC(=O)NC3=O)cc2)CCCCC1 (configuration not stated)	50µM*!	-13%
O=S1(=O)CCO[C@H]2Cc3ccccc3[C@H]2N1Cc1cccc(F)c1	?	-15%
COc1ccc2[nH]cc(CCNc3ccnc(-c4ccc(N(C)C)cc4)n3)c2c1	-27%	?
COC(=O)c1ccc(C(=O)NCC2Cc3cc(F)cc(-c4cncnc4)c3O2)cc1 (configuration not stated)	2.5µM*	14%
C[C@H]1C=C2C=C[C@H](C)[C@H](CC[C@@H]3C[C@@H](O)CC(=O)O3)[C@H]2[C@@H](OC(=O)[C@@H](C)CCO)C1	56µM*	-24%
COc1ccccc1-c1ccnc(-n2ncc(C(=O)NC(c3cccnc3)C(F)(F)F)c2C)n1 (configuration not stated)	6%	4%
C(=C\c1ccnc2ccccc12)/c1ccnc2ccccc12	-34%	-90%
CN(C)CCCN1c2ccccc2Sc2ccc(Cl)cc21	-24%	1%
COCCn1c(=O)c(-c2cccc(C#N)c2)nc2cnc(Oc3ccccc3)nc21	-20%	?
